Laboratory results from PubChem BioAssay AID717 (Columbia University Molecular Screening Center, 2007).
About 40 (0.04%) of roughly 91,000 compounds were called active. Rule as the data show it: active = activation above about 37%; inactive = the rest. Only a sample is shown.

Each compound was assayed against Bifunctional epoxide hydrolase 2 (Homo sapiens) (UniProt P34913) (assay: sEH enzyme activity enhancers – biochemical, human sEH, primary screen (AID 717)). Details: purified human sEH enzymatic activity, activator screen; at 2 µM; active compounds read high.
Sequence of Bifunctional epoxide hydrolase 2 (Homo sapiens) (P34913 whole entry, looked up): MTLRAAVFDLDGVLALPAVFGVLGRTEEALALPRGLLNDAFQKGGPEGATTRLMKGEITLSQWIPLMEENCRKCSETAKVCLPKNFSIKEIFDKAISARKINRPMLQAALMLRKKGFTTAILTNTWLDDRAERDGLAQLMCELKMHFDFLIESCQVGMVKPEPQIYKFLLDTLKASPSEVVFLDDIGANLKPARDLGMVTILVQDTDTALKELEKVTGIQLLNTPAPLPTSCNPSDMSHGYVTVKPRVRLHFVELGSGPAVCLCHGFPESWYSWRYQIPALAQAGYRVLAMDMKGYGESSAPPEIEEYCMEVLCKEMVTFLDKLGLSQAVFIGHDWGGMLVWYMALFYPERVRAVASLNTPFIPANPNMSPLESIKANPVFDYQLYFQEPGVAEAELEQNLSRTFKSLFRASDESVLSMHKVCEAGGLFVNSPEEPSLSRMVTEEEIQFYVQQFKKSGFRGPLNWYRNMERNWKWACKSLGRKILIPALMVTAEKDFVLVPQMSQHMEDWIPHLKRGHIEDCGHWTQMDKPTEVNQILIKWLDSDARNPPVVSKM

activation, inactive:
CCC(=O)NC(NCC1CCCO1)C(Cl)(Cl)Cl (centres undefined) 2.5%
O=C(CCc1ccc(S(=O)(=O)N2CCOCC2)cc1)Nc1ccc2ccccc2c1 -20.5%
O=C(CCCOc1ccccc1)NCc1ccco1 -2.8%
COc1ccc(C(=O)N2CCc3cc(OC)c(OC)cc3C2c2cccc([N+](=O)[O-])c2)cc1 (centres undefined) 2.1%
Cc1cc(-c2cccs2)nc(-n2cccc2)n1 -0.3%
CCN(CC)CCNc1ccc(Cl)cc1[N+](=O)[O-] -8.3%
Cc1ccccc1NC(=O)C(C)c1ccc(-c2ccccc2)c(F)c1 (centres undefined) -9.7%
CCOc1ccc(Nc2nc(Cc3nnc(SCC(=O)NC4CCCC4)n3C)cs2)cc1 -12.4%
C=CCn1c(Cn2nnc3ccccc32)nnc1SCC(=O)N/N=C/c1cc(Br)cc(OC)c1O -14.1%
CC12c3ccccc3C(c3ccccc31)C1C(=O)N(Cc3cccnc3)C(=O)C12 (centres undefined) -9.7%
CNS(=O)(=O)c1cnccc1N1CCN(c2cccc(C)c2)CC1 -13.7%
COc1ccc(Cl)cc1NC(=O)CN(C)C(=O)CNC(=O)C12CC3CC(CC(C3)C1)C2 -13.2%
Cc1ccccc1C(=O)N1CCC(C(=O)Nc2ccc(S(=O)(=O)N(C)C(C)C)cc2)CC1 -83.3%
Nc1c(-c2ccc(F)cc2)cnc2ncnn12 -1.1%
COC(=O)c1ccc(C(=O)OC)c(NC(=S)N2CCCCC2)c1 1.5%
O=C(CSc1nc2ccccc2o1)N1c2ccccc2Sc2ccc(Cl)cc21 6.7%
Cc1ccccc1OCc1nnc(SCC(=O)N2c3ccccc3Sc3ccc(Cl)cc32)o1 1%
COc1ccc(CCNC(=O)COC(=O)c2ccc[nH]c2=O)cc1 3.2%
CC1CC(C)CN(C/C=C/c2ccccc2[N+](=O)[O-])C1 (centres undefined) -2.6%
O=C(CSCc1ccc([N+](=O)[O-])cc1)NCCSCc1ccccc1 -17.4%
O=C1c2ccccc2C(=O)c2c1cccc2N1CCN(Cc2ccccc2)CC1 33.6%
O=S(=O)(c1ccc(F)cc1)n1ccc(-c2cnc(-c3ccccc3)s2)n1 8.1%
O=c1[nH]n(-c2cccc(Cl)c2)c2ncccc12 0.8%
CC(=O)Nc1ccccc1C(=O)C(=O)Nc1ccc(F)cc1 21.4%
Cc1noc(C)c1C(=O)N(CC(=O)NC1CCCC1)Cc1ccccc1F 5.6%
COc1cccc(NC(=O)C2c3cc(OC)c(OC)cc3C(=O)N(C)C2c2cccnc2)c1 (centres undefined) 4.9%
Cc1cccc(-n2cnc(C(=O)Nc3cccnc3)c2)n1 7.2%
CC(C)C(NS(=O)(=O)c1cccs1)C(=O)Nc1nc(C(C)(C)C)cs1 (centres undefined) -6%
c1ccc2c(C[n+]3csc4ccccc43)cccc2c1 12.2%
c1ccc(-c2ccnc3nc(-n4cccc4)nn23)cc1 3.1%
COc1cccc(/C=N/NC(=O)C(=O)N2CCCC2)c1 7.2%
CC(C)CC(=O)N1CCC(O)(CS(=O)(=O)Cc2ccccc2)CC1 0.4%
NC(=O)COc1ccc(/C=N/NC(=O)C2CCCN2S(=O)(=O)c2ccc(Cl)cc2)cc1 (centres undefined) -1.2%
O=C(O)COc1ccc(-c2nccc(-c3cccs3)n2)cc1 -9.3%
O=C(CSc1ncnc2c1cnn2CCc1ccccc1)Nc1ccc(F)cc1 -20.6%
CN(C)/C=C(\C#N)C(=O)c1cccnc1Oc1ccc(F)cc1F -10.7%
Cc1ccc2c(c1)-c1c(ssc1=S)C(C)(C)N2C(=O)CN1C(=O)c2ccccc2C1=O 25.4%
Cn1nc([N+](=O)[O-])nc1Sc1ccc(C(C)(C)C)cc1 -5.2%
Cc1sc(NC(=S)NC(=O)c2cccs2)nc1-c1ccc(CC(C)C)cc1 17.5%
Cc1ccc(C)c(NC(=O)C2Cc3ccccc3CN2C(=O)OCc2ccccc2)c1 (centres undefined) 7.9%
COC(=O)c1c(-c2cccs2)csc1NC(=O)CSc1ncnc2sc(C)c(C)c12 -7%
Cc1cc([N+](=O)[O-])ccc1NCc1cccc([N+](=O)[O-])c1 2.8%
O=S(=O)(/N=C(/Nc1ccccn1)c1ccccc1)c1ccc(Cl)cc1 -19.7%
N/C(=N\OC(=O)c1cc(-c2ccccc2)nc2ccccc12)c1ccncc1 3%
Cc1cc2cc3c(N)[nH]nc3nc2cc1C -5.4%
O=C(/C=C/c1cccs1)c1cc(Cl)ccc1OC(=O)N1CCOCC1 7.4%
O=C(O)c1ccccc1NC(=S)NC(NC(=O)c1ccccc1[N+](=O)[O-])C(Cl)(Cl)Cl (centres undefined) -9.3%
Cc1c(Br)c([N+](=O)[O-])nn1C(C)C(=O)Nc1nccs1 (centres undefined) 6.6%
CN(C)/C=C/C(=O)c1ccccc1F -11.3%
COC(=O)CN(C(=S)Nc1ccc(Cl)cc1)C1CC(=O)N(c2ccc(OC)cc2)C1=O (centres undefined) -11.8%
Cc1ccc(-c2nnc(C)c(N3CC(C)OC(C)C3)n2)cc1 (centres undefined) -0.3%
COc1ccc(-c2c(C(C)=O)c(C)nc3sc4c(=O)n(-c5ccc(C)cc5)nnc4c23)cc1 -1.9%
O=C(ON=C1CCN(S(=O)(=O)c2ccccc2)CC1)c1ccc(Cl)cc1 0.1%
N#C/C(=C(/O)Cc1cccc2ccccc12)c1nc2ccccc2s1 13.6%
NS(=O)(=O)c1ccc(Nc2nc(-c3ccccc3)cs2)cc1 -4.9%
CS(=O)(=O)N(CC(=O)Nc1ccc(F)cc1F)c1cccc([N+](=O)[O-])c1 -2.8%
O=C(Nc1cc(C(F)(F)F)ccc1Cl)c1cc2nc3c(c(C(F)(F)F)n2n1)CCCC3 -7.1%
COc1ccc(/C=C2\CCCC3C2=NN(C(=O)c2scnc2C)C3c2ccc(OC)cc2)cc1 (centres undefined) 12.7%
O=C(c1ccccc1)C(Cn1cncn1)C(Sc1ccccc1)c1ccccc1 (centres undefined) 3.9%
